Inconclusive results are not listed. Activity calls are given as the source filed them. Calls come from the whole dose curve; as a rule, active = well fitted cell-killing curve with a large enough effect; inconclusive = small, poorly fitted or top-dose-only effect, or effect the other way; inactive = no such curve, though single readings can be large or run the other way.

The first assay in a line: Quantitative High-Throughput drug screen in 47 multiple myeloma cell lines against the NCATS MIPE library collection: XG1_PLB cell viability assay (AID 1919866). Note: nearly all actives have a fitted effect of over 35% in size. The conditions noted are these: CellTiter-Glo ATP, 48 h; series mostly up to 45.8 µM. The procedure, abridged: (§1)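 Cells were exposed to library compounds for 48 hours, after which ATP was measured by CellTiter-Glo. Signal was taken as median relative luminescence units.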
On to `Oc1ccc2c3c1O[C@H]1c4[nH]c5c(c4C[C@@]4(O)[C@@H](C2)N(CC2CC2)CC[C@]314)C[C@@]1(O)[C@H]2Cc3ccc(O)c4c3[C@@]1(CCN2CC1CC1)[C@H]5O4`, for which the Potency entry is “inactive”. Same read-out and setting: the entry for `C[C@]12COC(=O)C[C@@H]1CC[C@@H]1[C@H]2CC[C@@]2(C)[C@H]1CC[C@]2(C)O` is “inactive”; for `Clc1ccccc1C(c1ccccc1)(c1ccccc1)n1cccn1` it is “inactive”; for `CC1=NN=C(c2ccc(N)cc2)c2cc3c(cc2C1)OCO3` it is “inactive”.

Another assay in a line: Quantitative High-Throughput drug screen in 47 multiple myeloma cell lines against the NCATS MIPE library collection: VP6_DJ cell viability assay (AID 1919867). Note: nearly all actives have a fitted effect of over 40% in size. Note: potency is the fitted concentration of half-maximal effect. The settings on record: ATP luminescence, 48 h; series mostly up to 45.8 µM. The method in brief: as §1
Turning to `CCOC(=O)c1c(C(C#N)=CN)c2ccc(Cl)c(Cl)c2n1C`, the Potency result is “inactive”. On the same count and under the same terms, the result for `C[C@@H]1O[C@@H](O[C@@H]2C=C3CC[C@@H]4[C@@H](CC[C@]5(C)[C@H](c6ccc(=O)oc6)CC[C@@]45O)[C@@]3(C)CC2)[C@H](O)[C@H](O)[C@H]1O` reads 0.0118 µM (active). On the same count and under the same terms, the result for `C[C@@]12OC(=O)[C@]1([C@@H](O)[C@@H]1C=CCCC1)NC(=O)[C@H]2CCCl` reads 0.001 µM (active). As for `CC(=Cc1csc(C)n1)[C@@H]1C[C@H]2O[C@]2(C)CCC[C@H](C)[C@@H](O)[C@@H](C)C(=O)C(C)(C)[C@@H](O)CC(=O)O1`, the Potency result was “inactive”. For the compound `CC[C@H]1C=CC=CC[C@@H](C)[C@H](O)[C@@](C)(O)C(=O)[C@@H](C)[C@H](O)[C@@H](C)C(=O)[C@@H](C)[C@H](O)[C@@H](C)C=CC(=O)O[C@@H]2[C@@H](C)[C@H](CC1)O[C@]1(CC[C@H](C)[C@H](C[C@@H](C)O)O1)[C@H]2C`, the Potency was 0.001 µM (active). `COc1cc([C@@H]2c3cc4c(cc3[C@@H](O)C3COC(=O)C32)OCO4)cc(OC)c1O` (stereo partly drawn): the Potency is 0.0526 µM (active). The same measure, in the same setting: the result for `COc1ccc2c(c1)CN(C)CC2c1ccc(Cl)c(Cl)c1` (stereo not drawn) reads 14.8 µM (active). Still for that read-out and setting: the result for `CCN(CC)C(=O)c1ccc(C2=CC3(CCNCC3)Oc3cccc(O)c32)cc1` reads “inactive”; that for `O=c1cccc2n1CC1CNC[C@H]2C1`, 13.2 µM (active); that for `COc1ccc(CC2NCCc3cc(OC)c(OC)cc32)cc1OC` (stereo not drawn), 9.35 µM (active). For the compound `CC(=CCCC1=CCC(C2=CC(=O)OC2O)OC1O)CCC1=C(C)CCCC1(C)C` (stereo not drawn), the Potency is 4.18 µM (active).

The nature of the next assay: Quantitative High-Throughput drug screen in 47 multiple myeloma cell lines against the NCATS MIPE library collection: UTMC2_PLB cell viability assay (AID 1919868). Note: nearly all actives have a fitted effect of over 55% in size. Note: potency is the fitted concentration of half-maximal effect. The conditions noted are these: CellTiter-Glo ATP luminescence, 48 h; viability (% of DMSO control): at 45.8 µM (top of the series). The procedure, abridged: as §1
On to `C[C@]12CC[C@H]3[C@@H](CCC4=CC(=O)CC[C@@]43C)[C@H]1CC[C@H]2O`, for which the Potency result was “inactive”. With `Cc1c(C(=O)Nc2cccc(C(F)(F)F)c2)cc(-c2ccccc2)n1CCCN1CCOCC1`, the Potency is 5.9 µM (active). The same measure, in the same setting: the entry for `CCOC(=O)c1c(C(C#N)=CN)c2ccc(Cl)c(Cl)c2n1C` is “inactive”; for `CC(C)N(CCNC(=O)CN1CCCC1=O)C(C)C` it is “inactive”. For the compound `C[C@@]12OC(=O)[C@]1([C@@H](O)[C@@H]1C=CCCC1)NC(=O)[C@H]2CCCl`, the Potency was 0.0235 µM (active). For the compound `CC[C@H]1C=CC=CC[C@@H](C)[C@H](O)[C@@](C)(O)C(=O)[C@@H](C)[C@H](O)[C@@H](C)C(=O)[C@@H](C)[C@H](O)[C@@H](C)C=CC(=O)O[C@@H]2[C@@H](C)[C@H](CC1)O[C@]1(CC[C@H](C)[C@H](C[C@@H](C)O)O1)[C@H]2C`, the Potency was 0.001 µM (active). `COc1cc([C@@H]2c3cc4c(cc3[C@@H](O)C3COC(=O)C32)OCO4)cc(OC)c1O` (stereo partly drawn): the Potency was 0.0469 µM (active). Still for that read-out and setting: the result for `O=C1C=CC[C@@H]2[C@H]3CCCN4CCC[C@@H](CN12)[C@@H]34` reads “inactive”.
